# Measurements taken from PubChem BioAssay (NCI).
# This is part of a sample that, as a whole, favours compounds with a hit. Of some 83,000 tested, about 20% had one in any assay.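 Growth was measured after 48 h exposure to one concentration of compound in 96-well plates. Values under 10 count as active.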 Calls of active or inactive are those of the source.
# System: M14 melanoma
# Assay: NCI-60 one-dose screen, 48 h (100 = growth as untreated, 0 = no growth, -100 = all killed)
# Conditions: 10 µM unless noted
row,Structure (SMILES),growth
1,CC(C)Cc1nc(Nc2ccccc2)[nH]c(=O)c1C#N,53.2% (inactive)
2,CN(C)/C(N)=N/N=C(\c1ccccc1)c1ccccn1,93% (inactive)
3,CS(=O)(=O)Nc1cc(-c2ccc3ncnc(Nc4ccc5c(cnn5Cc5ccccc5F)c4)c3c2)cnc1Cl,39.1% (inactive)
4,Nc1cc(-c2ccc(Cl)cc2)nn1-c1nnc(/C=C/c2ccco2)c(=O)[nH]1,57.4% (inactive)
5,CCCN(CCSSCCNc1nc(N(C)O)nc(N(C)O)n1)c1nc(N(C)O)nc(N(C)O)n1,84.4% (inactive)
6,Cc1nc([P+](c2ccccc2)(c2ccccc2)c2ccccc2)c(N2CCCCC2)o1,37% (inactive)
7,CCN(CC)CCn1c2ccc(OC)cc2c2sc3cc(O)ccc3c(=O)c21,31.2% (inactive)
8,O=C(NCCCCCCNC(=O)OCc1ccc2c(Cl)cc(Cl)c(O)c2n1)OCc1ccc2c(Cl)cc(Cl)c(O)c2n1,-38.7% (active)
9,O=C(Nc1cccnc1Nc1ccc(Cl)cc1)c1cn(Cc2cccc(Oc3ccccc3)c2)nn1,21.8% (inactive)
10,Cc1ccc2c(c1)sc1nc(-c3c[nH]c4ccccc34)c(Nc3ccccc3)n12,107% (inactive)
11,CN1c2ccccc2S(=O)(=O)n2c(SCC(=O)Nc3nc4ccc(F)cc4s3)nnc21,100% (inactive)
12,COC12C=C/C(=C(/C(=O)OCc3csc(SC)n3)C(=O)CCCCCCCCC3(OC)C=C/C(=C(/C(=O)OCc4cnc(SC)s4)C(=O)CCCCCCCC1)O3)O2 (centres undefined),12% (inactive)
13,Nc1[nH]nc2nc(-c3ccccc3)n3c4ccccc4nc3c12,99.5% (inactive)
14,CS(=O)/C(C#N)=C\C=C\c1cccc(Cl)c1 (centres undefined),-3.44% (active)
15,CN(C)CCCC1(c2ccc(F)cc2)OCc2cc(-c3csc4ccccc34)ccc21 (centres undefined),-57% (active)
16,COCCn1cc(-c2csc(-c3c[nH]c4ccccc34)n2)c2cccnc21,18.6% (inactive)
17,O=S(=O)(NCCNc1nccc(-c2c(-c3ccc(F)c(O)c3)nc3sccn23)n1)c1ccc(Cl)cc1,27.5% (inactive)
18,Cc1cccc(NC(=O)N/C(N)=N/c2nc3ccccc3s2)c1,16.5% (inactive)
19,N#Cc1c(-c2cccc(Cl)c2)cc(-c2cccnc2)[nH]c1=O,54.2% (inactive)
20,C=CC(CC(c1ccccc1)(c1ccccc1)c1ccccc1)N(CC)CC (centres undefined),30.1% (inactive)
21,C/C(=C(\c1ccc(OCCN2CCCCCC2)cc1)c1ccc(OC(=O)c2ccccc2)cc1)c1ccc(Cl)cc1,0.53% (active)
22,O=C(/C=C/c1ccccc1)c1ccc(-n2cc(CN3CCN(c4cc5c(cc4F)c(=O)c(C(=O)O)cn5C4CC4)CC3)nn2)cc1,84.4% (inactive)
23,CCCCCCCCCCCCCCCCCCOc1ccccc1CC(=O)NCC[N+](C)(C)C,33.7% (inactive)
24,CCN(CC)CCOc1ccc(/C(=C(\C)Cc2ccc(OC)cc2)c2ccc(OC(=O)NCc3ccccc3)cc2)cc1,-61.5% (active)
25,COc1cc([C@@H](CCO)C[C@H](C)c2ccc3ccccc3c2)cc(OC)c1OC,15.5% (inactive)
26,CCOC(=O)/C(=C(/C)NCC(C)C)c1cc(O)c(O)c2c(C)cc(=O)[nH]c12,53.3% (inactive)
27,COc1ccc(/C=C2\c3cc(OC)c(OC)c(OC)c3CC[C@@H]2O)cc1F,5.42% (active)
28,O=c1oc2c(cc1-c1ccccc1)c[n+]([O-])c1ccccc21,103% (inactive)
29,CN1C(=O)/C(=C/c2ccc(C(=O)Nc3ncc(Cc4cccc(C(F)(F)F)c4)s3)cc2)SC1=S,16.4% (inactive)
